Data published in the supplement of paper PMC9694430.

Columns and labels:
Test in all cases: thermal shift delta Tm vs DMSO control; higher = stronger stabilization (binding)
Conditions in all cases: 12.5 µM; protein concentration 2 µM
LOC_OS01G57100-cb003 = tested on: LOC_OS01G57100-cb003
Method in brief: (§1)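 Rice kinase domain constructs were expressed in E. coli, purified, and tested by differential scanning fluorimetry with compound added in DMSO. Each well of a 96-well plate held 19.5 μl of 2 μM kinase in 100 mM potassium phosphate pH 7.5, 150 mM NaCl, 10% glycerol and 5 × SYPRO Orange, and fluorescence was read from 25°C to 95°C at 0.05°C/s. The melting temperature shift is the mean of triplicates, taken against protein with DMSO alone after Boltzmann fitting.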

LOC_OS01G60330-cb001 = tested on: LOC_OS01G60330-cb001
Method in brief: as §1

LOC_OS01G60700-cb002 = tested on: LOC_OS01G60700-cb002
Method in brief: as §1

LOC_OS01G63280-cb003 = tested on: LOC_OS01G63280-cb003
Method in brief: as §1

LOC_OS01G67340-cb003 = tested on: LOC_OS01G67340-cb003
Method in brief: as §1

LOC_OS01G70970-cb002 = tested on: LOC_OS01G70970-cb002
Method in brief: as §1

LOC_OS02G07810-cb001 = tested on: LOC_OS02G07810-cb001
Method in brief: as §1

LOC_OS02G08530-cb003 = tested on: LOC_OS02G08530-cb003
Method in brief: as §1

LOC_OS02G14120-cb001 = tested on: LOC_OS02G14120-cb001
Method in brief: as §1

LOC_OS02G17970-cb001 = tested on: LOC_OS02G17970-cb001
Method in brief: as §1

| SMILES | thermal shift delta Tm (LOC_OS01G57100-cb003) [°C] | thermal shift delta Tm (LOC_OS01G60330-cb001) [°C] | thermal shift delta Tm (LOC_OS01G60700-cb002) [°C] | thermal shift delta Tm (LOC_OS01G63280-cb003) [°C] | thermal shift delta Tm (LOC_OS01G67340-cb003) [°C] | thermal shift delta Tm (LOC_OS01G70970-cb002) [°C] | thermal shift delta Tm (LOC_OS02G07810-cb001) [°C] | thermal shift delta Tm (LOC_OS02G08530-cb003) [°C] | thermal shift delta Tm (LOC_OS02G14120-cb001) [°C] | thermal shift delta Tm (LOC_OS02G17970-cb001) [°C] |
| --- | --- | --- | --- | --- | --- | --- | --- | --- | --- | --- |
| COc1ccc(CC(=O)Nc2nc3c(s2)CCc2ccccc2-3)cc1OC | 2.6 | 0.9 | 0.11 | 0.2 | 1.18 | 0.74 | -0.24 | 0.98 | 2.82 | 0.81 |
| C=CC(=O)N1CCC(Oc2cc3c(Nc4ccc(Cl)c(Cl)c4F)ncnc3cc2OC)CC1 [Poziotinib (HM781-36B)] | 0.31 | -0.17 | 0.72 | 0.26 | 0.45 | 0.11 | -0.05 | 1.45 | 1.12 | 0.35 |
| CNC(=O)Nc1ccc(-c2nc(N3CC4CCC(C3)O4)c3cnn(C4CCC5(CC4)OCCO5)c3n2)cc1 | 2.76 | 1.5 | 0.99 | 0.45 | 0.98 | 0.28 | 1.7 | 1.49 | 1.03 | 0.84 |
| CC[C@@H](N)CNc1ccnc(-c2cc(-c3cnn(C)c3)ccc2O)n1 | 0.71 | 0.32 | -0.42 | 0.05 | 1.83 | 0.65 | -0.8 | 2.73 | 4.11 | 0.54 |
| C[C@]1(O)C[C@@H](c2nc(-c3ccc4ccc(-c5ccccc5)nc4c3)c3c(N)nccn32)C1 [Linsitinib (OSI-906)] | 0.52 | 1.43 | 1.07 | 2.13 | 0.12 | 0.38 | 1.27 | 0.86 | 0.29 | 0.89 |
| C[C@H](Nc1ncnc2[nH]cnc12)c1cc2ccc(F)cc2nc1-c1ccccn1 | 2.29 | 1.36 | 2.33 | 0.52 | 0.95 | 0.17 | 0.74 | 0.28 | 0.28 | 0.95 |
| CO[C@H]1C[C@@H]2CC[C@@H](C)[C@@](O)(O2)C(=O)C(=O)N2CCCC[C@H]2C(=O)O[C@H]([C@H](C)C[C@@H]2CC[C@H](n3cnnn3)[C@H](OC)C2)CC(=O)[C@H](C)/C=C(\C)[C@@H](O)[C@@H](OC)C(=O)[C@H](C)C[C@H](C)/C=C/C=C/C=C/1C [Zotarolimus(ABT-578)] | 2.14 | 2.43 | 1.29 | 0.68 | 0.45 | 0.71 | 1.19 | 0.56 | 0.48 | 1.06 |
| CC(C)(C)c1cc(NC(=O)Nc2ccc(Oc3ccnc4[nH]c(=O)cnc34)cc2F)n(-c2ccccc2)n1 | 1.77 | 1.69 | 1.38 | 10.7 | 0.45 | 0.73 | 0.8 | 1.22 | 4.49 | 2.69 |
| CCN(CC)CCNC(=O)c1c(C)[nH]c(/C=C2\C(=O)Nc3ccc(F)cc32)c1C [Sunitinib Malate] | 0.44 | 9.27 | 0.27 | 0.02 | 2.37 | 7 | -0.25 | 5.21 | 7.4 | -0.05 |
| Cc1cnc(NC(=O)Nc2cc(Br)c(C)cc2OC[C@@H]2CNCCO2)cn1 | 0.95 | 0.18 | 0.72 | 0.14 | 0.03 | 0.38 | 0.19 | 2.28 | 0.85 | 0.19 |
| COc1ccc(Oc2cc(NCCC(F)(F)F)c3ncc(-c4ccc(C(=O)NC5CC5)c(C)c4)n3n2)c(F)c1F | -1.23 | 1.27 | -0.2 | 0.82 | 1 | 0.18 | 1.17 | 0.66 | -0.01 | 1.28 |
| CCn1c(=O)c(-c2cc[nH]n2)cc2c(C)nc(N)nc21 | -0.09 | 0.91 | 0.72 | 0.14 | 0.34 | 0.36 | 0 | 0.79 | 0.62 | 0.52 |
| OC1CCC(Nc2ncc3nc(Nc4c(F)cc(F)cc4F)n([C@H]4CCOC4)c3n2)CC1 (stereo not given in full) [Tanzisertib(CC-930)] | 1.12 | 0.58 | 0.28 | 0.29 | 0.54 | 0.55 | -0.22 | 1.25 | 1.58 | 0.06 |
| CNC(=O)c1nn(C)c2c1C(C)(C)Cc1cnc(Nc3ccc(N4CCN(C)CC4)cc3)nc1-2 | 1.59 | 0.33 | 0.69 | -0.14 | 1.14 | 0.87 | 0.68 | 1.93 | 4.82 | 0.05 |
| CCN(CC)CCNC(=O)c1c(C)[nH]c(/C=C2\C(=O)Nc3ccc(-c4csc(-c5ccccc5)n4)cc32)c1C [Amcasertib (BBI503)] | 0.34 | 0.8 | -0.11 | 0.21 | 0.03 | 0.3 | -0.19 | 3.7 | 4.69 | -0.15 |
| CCCCCCCCCCCCCCCCn1cc[n+](Cc2ccccc2)c1C | -6.09 | 0.5 | -2.72 | -7.84 | -1.74 | -4.15 | -4.78 | -0.96 | -1.51 | -2.91 |
| CCN1/C(=C/C(C)=O)Sc2ccc(OC)cc21 | 1.85 | 1.16 | 0.54 | 0.05 | 0.66 | 0.38 | 0.47 | 0.41 | 0.43 | 0.27 |
| Cc1[nH]c(/C=C2\C(=O)Nc3ccccc32)c(C)c1CCC(=O)O [Orantinib (TSU-68, SU6668)] | 2.5 | 12.6 | 0.82 | 0.57 | 1.81 | 4.33 | 1.32 | 4.91 | 7.18 | 0.78 |
| Cc1nc(Nc2cnn(C3CCNCC3)c2)nc2c1N(C)C(=O)c1cc3ccccc3cc1N2C | 0.83 | 1.06 | 0.29 | 0.05 | 1.06 | 0.51 | 0.09 | 1.07 | 1.04 | -0.03 |
| Oc1c2ccccc2c2c3c(cccc13)N=N2 | 1.83 | 9.76 | 1.18 | 2.18 | 6.47 | 6.02 | 1.65 | 3.38 | 5.57 | 0.82 |
